For 86 compounds, inhibition results are on record in PubChem BioAssay AID588852 (The Scripps Research Institute Molecular Screening Center, 2011).

The campaign covered roughly 360,000 compounds. About 4,600 (1.3%) were called active. The full list was thinned out, with actives kept by preference. A number with no mark means an inactive call.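 How the source made its calls: active means percent inhibition above its own plate's cutoff, namely the mean of that plate's compound wells plus 3 SD; inactive means the rest.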

In this assay the target is Muscarinic acetylcholine receptor M1 (Homo sapiens) (UniProt P11229). Kind of assay: CHRM1 blockers of acetylcholine calcium response – CHO-K1 cells, Fluo-8 calcium fluorescence, 1536-well, primary screen (AID 588852).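 Further: peak over basal fluorescence ratio during 140 s after agonist addition; 0% = ACh EC80 plus DMSO and 100% = DMSO alone without agonist.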 The settings on record: CHO-K1 hM1, Fluo-8 calcium fluorescence, ACh EC80 antagonist; at 3 µM; hits give high values.
Sequence of Muscarinic acetylcholine receptor M1 (Homo sapiens) (P11229 whole entry, looked up): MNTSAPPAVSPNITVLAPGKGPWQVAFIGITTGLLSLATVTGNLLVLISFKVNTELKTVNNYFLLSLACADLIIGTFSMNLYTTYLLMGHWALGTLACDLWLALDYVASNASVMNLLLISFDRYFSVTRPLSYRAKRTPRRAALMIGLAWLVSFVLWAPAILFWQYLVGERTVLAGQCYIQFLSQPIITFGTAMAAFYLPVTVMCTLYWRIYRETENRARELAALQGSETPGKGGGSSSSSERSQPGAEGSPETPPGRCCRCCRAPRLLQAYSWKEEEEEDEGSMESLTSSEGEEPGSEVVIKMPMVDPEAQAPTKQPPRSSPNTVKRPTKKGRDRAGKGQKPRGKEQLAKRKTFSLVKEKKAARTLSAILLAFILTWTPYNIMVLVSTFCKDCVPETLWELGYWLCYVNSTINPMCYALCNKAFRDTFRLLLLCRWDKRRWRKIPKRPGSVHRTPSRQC
The inhibition is the relative decrease from the control value, in per cent. With `CC(=O)Nc1cc(-c2ccccc2N(C)C)cn2c(-c3ccc(F)c(Cl)c3)cnc12`, the inhibition is -16.4%. As to `CN(CCO)C(=O)c1nc[nH]c1C(=O)N(C)Cc1ccccc1`, the inhibition is -4.9%. Next, `CCC1C(=O)NCCN1C(=O)c1ccc2nc(Cc3ccc(OC)cc3)oc2c1` (stereo unspecified): -5.11%; `CCN1CCN(CCCCOc2ccccc2F)CC1`: -2.84%. Next, `CCN1C(=O)C(C(=O)NC(C)c2ccccc2)C2CC1(C)Oc1ccccc12` (stereo unspecified): -3.28%.

`CCc1cc2c(N3CCN(c4nnc(CC)s4)CC3)ncnc2s1`: the inhibition is 6.82%. As to `Cc1ccc2nc(-c3ccco3)c(Cc3cccc(Cl)c3)n2c1`, the inhibition is -5.65%. As for `CN(Cc1ccccc1)CC(O)COc1ccc(CNCc2cc3ccccc3s2)cc1` (stereo unspecified), the inhibition was 15.1%. Next, `COCCNc1nc(Nc2ccccc2Cl)c2sc(-c3ccccc3)cc2n1`: -5.82%; `COc1ccc(S(=O)(=O)NC(C)C(=O)N2CCCCCC2)cc1` (stereo unspecified): -12.2%. In the case of `CC1CN(S(=O)(=O)c2ccc(C(=O)NN3CCN(C)CC3)cc2)CC(C)O1` (stereo unspecified) it was 9.23%; in that of `Cc1ccccc1C(OCCN(C)C)C1CCCCC1` (stereo unspecified), 99.8% (active).

On to `CCSC(C)CC1C/C(=N/O)c2c(C)noc2C1` (stereo unspecified), for which the inhibition is 46.6% (active). Consider `CC(NC(=O)Nc1ccccc1)c1ccccc1` (stereo unspecified), for which the inhibition was -2.37%. As to `COc1ccc(-c2[nH]ncc2CN(C)Cc2cccnc2)c(F)c1`, the inhibition is -0.76%. For `CNC[C@H]1OCc2cnnn2CCCC(=O)N([C@H](C)CO)C[C@@H]1C`, the inhibition was -31.6%. In the case of `CCN(CCCNC(=O)c1ccc2c(c1)NC(=O)CN2C)c1cccc(C)c1` it was 8.18%; in that of `CN1CCN(NC(=O)c2ccc(S(=O)(=O)N3CCCCCC3)cc2)CC1`, -2.56%; in that of `CCOC(=O)N(Cc1ccccc1)C1CC1`, -16%.

`CCN(CC)S(=O)(=O)c1ccc(N(C)CCc2ccc(OC)c(OC)c2)nc1`: the inhibition is -0.86%. For the compound `COc1ccccc1OCCCCCCN1CCN(C)CC1`, the inhibition was -0.37%. Turning to `Cc1ccc(S(=O)(=O)N2CCN(C)CC2)cc1`, the inhibition is -16.6%. Turning to `COc1ccc(/C=C/C(=O)c2c(O)cc(OC)cc2OC)cc1`, the inhibition was 4.93%. `COc1ccc(CC(N)c2csc(NC(=O)NC(c3ccccc3)c3ccccc3)n2)cc1` (stereo unspecified): the inhibition is -1.87%.

For `Cc1cc(C)cc(NC(=O)C(c2ccccc2)N2CCN(CC(=O)N3CCCC3)CC2)c1` (stereo unspecified), the inhibition was 3.45%.

Turning to `OCCC1CN(Cc2ccc3nsnc3c2)CCN1C1CCCC1` (stereo unspecified), the inhibition was 45.8% (active). On to `COC(=O)c1ccc(NC(=O)CSc2nnc(C3CC3)n2C)cc1`, for which the inhibition was -9.89%. In the case of `Cc1cccc(C(=O)OC(C)CN2CCN(C)CC2)c1` (stereo unspecified) it was -1.32%; in that of `COc1ccc(-c2cc(C(=O)n3cnc4ccccc43)c3ccccc3n2)cc1`, -11.1%; in that of `NCCCNC(=S)NCCCN(Cc1ccc(Cl)cc1)c1ccc(Br)cn1`, -0.49%.

As to `O=C(Cc1ncc(C(F)(F)F)cc1Cl)Nc1cccc(Br)c1`, the inhibition was 0.3%. In the case of `Cc1cccc(C)c1NC(=O)c1ccc(CN2CCc3ccccc3C2)cc1` it was 4.61%; in that of `CCC1Oc2ccccc2N(CC(=O)NCCCN2CCN(CC)CC2)C1=O` (stereo unspecified), -1.31%; in that of `CCCC(CNC(=O)COC(=O)C1=NNC(=O)CC1)c1ccc(Cl)cc1Cl` (stereo unspecified), -6.04%. In the case of `COc1ccccc1C(=O)NN1C(=O)C2C3C=CC(O3)C2C1=O` (stereo unspecified) it was 1.11%; in that of `CSCCC(NC(=O)c1ccco1)C(=O)NCCc1ccc(F)cc1` (stereo unspecified), 4.11%; in that of `CC(=O)NC(CC(=O)Nc1cccc(S(=O)(=O)N2CCCC2)c1)c1ccccc1` (stereo unspecified), 3.34%. In the case of `CCOc1ccc2[nH]c(=S)sc2c1` it was -3.12%.

On to `O=C(O)CC/C(=N\NC(=O)c1ccc(F)cc1)c1ccc(Br)cc1`, for which the inhibition is -10.2%. Turning to `COc1ccc(NC(=O)CN(C)C(=O)c2cccc(S(=O)(=O)N3CCN(c4ccccc4)CC3)c2)cc1`, the inhibition is 57.7% (active). On to `Cc1ccc(C(C)C)cc1OCC(=O)Nc1ccccc1N1CCCC1`, for which the inhibition was -19.6%. In the case of `COc1ccc(C(=O)OCC(=O)NCCCc2ccccc2)cc1OC`, the inhibition is -14.8%. As for `CC1=C2C(=O)OC(c3ccoc3)C2(C)CCC1` (stereo unspecified), the inhibition was -3.46%. Take `COc1ccc(CNC(=O)C(c2ccc(O)cc2)N(Cc2ccco2)C(=O)c2snc(C(N)=O)c2N)cc1` (stereo unspecified): the inhibition was 34.8% (active). As to `CCOC(=O)c1ccn(S(=O)(=O)c2ccc(C)cc2)c1-c1ccccc1`, the inhibition was 13.3%.

Consider `CC1(C(=O)NS(=O)(=O)c2ccccc2)CCN1C(=O)Cc1ccc(-c2ccccc2)cc1` (stereo unspecified), for which the inhibition is -13%. `CCOc1ccc(CCN2C(=S)N([C@@H](CC(C)C)CN3CCC[C@@H]3CN3C(=S)NC[C@@H]3Cc3ccc(O)cc3)C[C@@H]2CC(C)C)cc1`: the inhibition was 5.64%. Next, `CSCCC(c1nnnn1Cc1ccccc1)N1CCN(C/C=C/c2ccccc2)CC1` (stereo unspecified): -4.53%; `CCOc1ccc2[nH]c(=O)c(CN(CCCO)S(=O)(=O)c3ccc(F)cc3)cc2c1`: -1.99%; `Nc1c(C(=O)c2cccs2)sc2nsc(SCCN3CCCCC3)c12`: 44.1% (active). In the case of `Cn1c2ccccc2c2c(C(=O)N3CCN(c4ccc(F)cc4)CC3)cn(C3CCCC3)c(=O)c21`, the inhibition is 29.7% (active).

Turning to `COc1ccc(C(=O)OCC(=O)c2ccc(C)c(S(=O)(=O)N3CCOCC3)c2)cc1OC`, the inhibition is 42% (active). On to `Cc1cc2c(cc1C)N(C(=O)CN1C(=O)c3ccccc3C1=O)C(C)(C)c1ssc(=S)c1-2`, for which the inhibition was 9.39%. As for `C=C(C)C1CC=C(C)/C(=N/NC(=O)CCCNc2cccc(C)c2)C1` (stereo unspecified), the inhibition is 10%. With `CC1=C(C(=O)N2CCOCC2)CC(CC(=O)NCCCN(C)C)C(=O)N1Cc1ccc(C(C)(C)C)cc1` (stereo unspecified), the inhibition was -15.7%.

For the compound `N#C/C(=C/c1ccc(N2CCCCC2)o1)C(=O)NCCc1c[nH]c2ccccc12`, the inhibition was 44.3% (active). In the case of `CCn1ccnc1CNC(=O)CC1C(=O)NCCN1CCCc1ccccc1` (stereo unspecified) it was -10.2%. Next, `Cc1cc(Br)cn2c(Cc3cccc(F)c3)c(-c3cccc(Br)c3)nc12`: -3.87%. As to `NC(=O)c1ccc(NC(=O)COC(=O)C(Cc2ccccc2)NC(=O)c2ccccc2)cc1` (stereo unspecified), the inhibition is 0.83%. Next, `CCn1ccnc1CN(C)C(=O)c1ccc2nc(Cc3ccc(OC)cc3)oc2c1`: 56.1% (active); `Cc1nccn1-c1ccc(NC(=O)[C@H]2O[C@@H](n3cnc4c(N)ncnc43)[C@H](O)[C@@H]2O)cc1`: -16.5%. In the case of `CCC(=O)Nc1ccc2c(c1)nc(CCN1CCN(c3ccccn3)CC1)n2C` it was 41.9% (active). In the case of `Cc1ccc(S(=O)(=O)N2CCC(C(=O)N[C@@H](C)C(=O)NCc3ccccc3)CC2)cc1` it was 4.54%; in that of `O=C(Nc1cccc(Cl)c1N1CCOCC1)c1cccnc1`, -2.23%; in that of `COCC(=O)N1CCCC(C(=O)c2ccc(C(F)(F)F)cc2)C1` (stereo unspecified), -12.9%.

Consider `CC(=O)c1c(N)n(C)c(=O)n(C)c1=O`, for which the inhibition is -33.5%.

Turning to `O=C(/C=C/[C@H]1O[C@@H](n2ccc(=O)[nH]c2=O)[C@H](O)[C@@H]1O)NCc1ccccn1`, the inhibition was -44.8%.

`CC(C)c1ccc(NC(=O)Cn2ncc3ccccc32)cc1`: the inhibition is -20.8%. In the case of `COc1ccc(CN(C)C(=O)Cc2c[nH]c3ccccc23)c(OC)c1OC` it was -18.1%; in that of `CN(Cc1ccccc1F)C(=O)C(Cc1ccccc1)NC(=O)c1ccccc1` (stereo unspecified), 33.5% (active). Next, `COc1ccccc1CNC(=O)c1ccc(Cl)c(S(=O)(=O)N2CCCC2)c1`: -5.01%.

Regarding `O=C(Nc1cccc(Cl)c1)c1cc([N+](=O)[O-])ccc1N1CCN(CCO)CC1`, the inhibition is -7.1%.

In the case of `Cn1c(=O)n(C)c2cc(S(=O)(=O)Nc3ccc(F)cc3)ccc21`, the inhibition is 0.75%. In the case of `Cc1cc2nc(-c3ccco3)c(Cc3cccc(F)c3)n2c(C)c1Br` it was -9.48%; in that of `O=C(NCc1ccccc1CN1CCCC1)C1CCN(S(=O)(=O)c2ccc(Cl)cc2)CC1`, 35.7% (active). Next, `O=C(COc1ccc(Cl)cc1)NC(=S)Nc1ccccc1N1CCOCC1`: 1.11%; `CCc1ccc[n+](-c2nc([O-])sc2C=O)c1`: -4.29%. Turning to `COc1ccc(-c2ccc(C(=O)NCCN3CCOCC3)c3occc23)c(C)c1`, the inhibition was 1.54%.

Regarding `O=C(NCCCO)c1cc2c([nH]c3ccccc32)c(-c2ccc(F)cc2)n1`, the inhibition was 1.06%. In the case of `CCOc1ccc(NC(=O)COc2ccc(S(=O)(=O)N3CCCC3)cc2)cc1` it was 16%; in that of `Cc1nc2ccccc2cc1OCc1ccc(F)cc1`, 18% (active). Next, `CN(C)C1=NC[C@H](Cc2ccccc2)N1CCc1ccc(F)cc1`: 9.98%. Consider `CCOC(=O)c1[nH]c2ccc(C)cc2c1N=C(C)N(C)C`, for which the inhibition is 33.5% (active). Consider `Cc1ccc2nc(NC(=O)CSc3nc(=O)n(CCCN(C)C)c4c3CCC4)sc2c1`, for which the inhibition was 8.16%. Next, `Cc1ccc(-c2ccnc3nc(Sc4ncc(C(F)(F)F)cc4Cl)nn23)cc1`: -1.4%; `COC(=O)c1ccc2nc(-c3ccc(OC)c(OC)c3)c(Cc3ccccc3)n2c1`: -24%.
